For eight molecules, growth results are on record in PubChem BioAssay (NCI).

Several values for one entry are separate records, joined by “and”; a condition that tells them apart may be missing. Equal values may be shown once. About 83,000 compounds went through this panel and 20% of them were active in at least one assay; those are over-represented in the sample as a whole.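 Compound tested at a single concentration for 48 hours in 96-well plates; a percent growth value below 10 was scored as active.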 Unmarked numbers belong to inactive results. Activity calls are given as the source filed them.

Among the test systems are MOLT-4 leukemia; SR leukemia; RPMI-8226 leukemia; OVCAR-8 ovarian; OVCAR-5 ovarian; OVCAR-4 ovarian; SK-OV-3 ovarian; IGROV1 ovarian; NCI/ADR-RES ovarian; T-47D breast; BT-549 breast; MDA-MB-435 melanoma; SW-620 colon; MCF7 breast; HCT-116 colon; HCC-2998 colon; HS 578T breast; KM12 colon; OVCAR-3 ovarian.
What all share (experiment): NCI-60 one-dose screen, 48 h (100 = growth as untreated, 0 = no growth, -100 = all killed)
Common to all, as to conditions: 10 µM unless noted

Take `C[C@]12CC[C@H]3[C@@H](C[C@@H]4SC(Nc5cccc(F)c5)=N[C@@]45CC(=O)CC[C@]35C)[C@@H]1CCC2=O`: the growth in the assay with MOLT-4 leukemia is -3.78% (active); with SR leukemia, -11.9% (active); with RPMI-8226 leukemia it was -22.3% (active); with OVCAR-8 ovarian, 39.6%; in the assay with OVCAR-5 ovarian it was 65.5%; in the assay with OVCAR-4 ovarian, 59.2%. The growth with SK-OV-3 ovarian was -18.4% (active); in the assay on IGROV1 ovarian it was 60%; in the assay with NCI/ADR-RES ovarian, 55.4%; with T-47D breast, -0.755% (active); in the assay with BT-549 breast, -8.61% (active); in the assay with MDA-MB-435 melanoma it was 35.9%. Besides, the growth in the assay with SW-620 colon was 4.62% (active); in the assay on MCF7 breast, 4.46% (active); in the assay on HCT-116 colon, -68.8% (active); in the assay on HCC-2998 colon it was 75.5%.
On to `CC(=O)c1cccc(S(=O)(=O)F)c1`, for which the growth in the assay with MOLT-4 leukemia was 112%; in the assay with SR leukemia, 76.1%; with RPMI-8226 leukemia, 101%; with OVCAR-8 ovarian, 106%; in the assay on OVCAR-5 ovarian, 90.5%; with OVCAR-4 ovarian it was 114%. The growth with SK-OV-3 ovarian is 109%; in the assay with IGROV1 ovarian, 103%; in the assay with HS 578T breast, 96.4%; in the assay on NCI/ADR-RES ovarian, 96.9%; with T-47D breast it was 110%; with BT-549 breast, 88.8%. The growth in the assay with MDA-MB-435 melanoma is 97.8%; in the assay on SW-620 colon it was 105%; in the assay with MCF7 breast, 96.8%; in the assay on HCT-116 colon it was 92.1%; with HCC-2998 colon it was 95.2%; in the assay on KM12 colon, 105%.
`CC[CH2][Sn]([Cl])([Cl])[CH2]CC.Oc1ccccc1C=NCCN=Cc1ccccc1O`: the growth in the assay on MOLT-4 leukemia was 40.2% and 12.6%; in the assay with SR leukemia, 24.8% and 21.8%; in the assay with RPMI-8226 leukemia, -24.1% (active) and -10.1% (active); in the assay on OVCAR-8 ovarian it was 87.8% and 72.5%; with OVCAR-5 ovarian, 97.1% and 84.2%; with OVCAR-4 ovarian, 69.6%. For the same molecule, the growth is 109% and 92.2% with SK-OV-3 ovarian; 74.1% and 61.9% in the assay on IGROV1 ovarian; 90.7% and 91.1% in the assay with NCI/ADR-RES ovarian; -86.4% (active) and -71% (active) in the assay on T-47D breast; 72.7% and 37.4% in the assay on BT-549 breast; 71.8% and 50.1% in the assay with MDA-MB-435 melanoma. Moreover, the growth in the assay with SW-620 colon was 2.07% (active) and -59.7% (active); in the assay on MCF7 breast, 21.9% and 17.1%; in the assay with HCT-116 colon, 66.2% and 60.3%; in the assay with HCC-2998 colon, 66.5% and 52.5%; with KM12 colon, 88.4% and 79.7%.
Regarding `CC1=C2[C@H]3OC(=O)[C@@H](C)[C@@H]3CC[C@@]2(C)C=CC1=O`, the growth is 104% in the assay on MOLT-4 leukemia; 114% in the assay with SR leukemia; 91% in the assay on RPMI-8226 leukemia; 116% in the assay on OVCAR-8 ovarian; 90.7% in the assay on OVCAR-5 ovarian; 110% with OVCAR-4 ovarian. Also, the growth in the assay on SK-OV-3 ovarian was 122%; in the assay with OVCAR-3 ovarian, 129%; in the assay on HS 578T breast it was 108%; in the assay with NCI/ADR-RES ovarian it was 13.8%; with T-47D breast, 109%; in the assay with MDA-MB-435 melanoma, 115%. In addition, the growth in the assay with SW-620 colon was 108%; with MCF7 breast, 103%; with HCT-116 colon, 118%; in the assay on KM12 colon, 105%.
For the molecule `N#Cc1ccc(Cl)cc1`, the growth in the assay on MOLT-4 leukemia was 92.5%; in the assay on SR leukemia, 87%; in the assay on RPMI-8226 leukemia it was 106%; with OVCAR-8 ovarian, 109%; in the assay on OVCAR-5 ovarian, 109%; in the assay on OVCAR-4 ovarian, 115%. For the same molecule, the growth was 109% in the assay on SK-OV-3 ovarian; 104% in the assay on IGROV1 ovarian; 114% in the assay on OVCAR-3 ovarian; 113% in the assay on NCI/ADR-RES ovarian; 104% with T-47D breast; 117% with MDA-MB-435 melanoma. The growth is 103% in the assay with SW-620 colon; 103% in the assay with MCF7 breast; 114% in the assay with HCT-116 colon; 123% in the assay with HCC-2998 colon; 115% in the assay with KM12 colon.
As to `Nc1cccnc1`, the growth in the assay with MOLT-4 leukemia is 101%; with SR leukemia, 90.4%; in the assay with RPMI-8226 leukemia it was 105%; in the assay with OVCAR-8 ovarian, 104%; in the assay on OVCAR-5 ovarian, 116%; with OVCAR-4 ovarian, 129%. For the same molecule, the growth in the assay on SK-OV-3 ovarian was 105%; in the assay on IGROV1 ovarian it was 106%; with OVCAR-3 ovarian it was 119%; with NCI/ADR-RES ovarian, 104%; in the assay with T-47D breast, 106%; with BT-549 breast, 110%. In addition, the growth in the assay on MDA-MB-435 melanoma is 122%; in the assay with SW-620 colon, 105%; with HCT-116 colon, 104%; in the assay with HCC-2998 colon, 101%; with KM12 colon, 112%.
On to `CN(C)c1ccc(C=C2C(=O)NC(=O)NC2=O)cc1`, for which the growth in the assay with MOLT-4 leukemia is 98.7%; with SR leukemia it was 107%; in the assay on RPMI-8226 leukemia, 131%; in the assay with OVCAR-8 ovarian, 98.5%; in the assay on OVCAR-5 ovarian, 77.9%; in the assay with OVCAR-4 ovarian, 116%. For the same molecule, the growth with SK-OV-3 ovarian is 109%; in the assay on OVCAR-3 ovarian, 95.8%; with HS 578T breast it was 91.7%; in the assay with NCI/ADR-RES ovarian, 76.7%; with T-47D breast, 76.1%; in the assay with MDA-MB-435 melanoma, 111%. Besides, the growth is 93.4% with SW-620 colon, 100% in the assay on MCF7 breast, 53.9% with HCT-116 colon and 98.9% in the assay on KM12 colon.
In the case of `N#CCCc1ccccc1`, the growth with MOLT-4 leukemia was 94.5%; in the assay with SR leukemia, 91.8%; in the assay with RPMI-8226 leukemia it was 111%; with OVCAR-8 ovarian it was 107%; in the assay with OVCAR-5 ovarian, 98%; with OVCAR-4 ovarian, 110%. Also, the growth was 111% in the assay on SK-OV-3 ovarian; 103% in the assay with IGROV1 ovarian; 119% with OVCAR-3 ovarian; 104% with NCI/ADR-RES ovarian; 112% in the assay on T-47D breast; 106% in the assay with BT-549 breast. The growth was 104% with MDA-MB-435 melanoma; 102% with SW-620 colon; 92% with MCF7 breast; 104% in the assay with HCT-116 colon; 103% with HCC-2998 colon; 109% in the assay with KM12 colon.
